From PubChem BioAssay (NCI) come the findings set out here.

Compounds without any hit were thinned out: in the full panel of roughly 83,000, 20% have a hit.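 Results are percent growth after 48 hours of single-concentration exposure. 100 means growth as in untreated cells, lower positive values show inhibition; negative values down to -100 show cell death.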 A number with no mark means an inactive call. Active and inactive are the calls of the source. How the source made its calls: active means growth percent below 10; inactive means the rest.

The test system of the assay is SK-MEL-2 melanoma. In words: NCI-60 one-dose screen, 48 h (100 = growth as untreated, 0 = no growth, -100 = all killed). The settings on record: 10 µM unless noted.
Turning to `C[n+]1ccc(CCc2c[nH]c3ccccc23)cc1`, the growth was 81.7%. Consider `O=C(CI)NC(=O)NC(=O)NCc1ccccc1`, for which the growth was 69.4%.

As for `O=C1/C=C/[C@@H](O)[C@@H]2C[C@@H](O)C[C@H]2/C=C/CCC[C@@H](O)CCO1`, the growth is 122%. To `CC/C=C\C[C@H](O)C/C=C1/C(=O)C=C[C@@H]1C/C=C\CCCC(=O)O` belongs 62.2%; to `CCCCNC(=O)c1cc([N+](=O)[O-])cc(C2CCCCC2)c1O`, 19.5%; to `CC(=C(c1ccc(OCCN2CCCCC2)cc1)c1ccc(OCCN2CCCCC2)cc1)c1ccc(Cl)cc1`, -82.9% (active). With `S=C(c1ccc2c(c1)OCO2)N1CCN(c2cccc(Cl)c2)CC1` the figure was 71.7%; with `COc1ccc(/C(C)=C(/c2ccc(OCCCN(C)C)cc2)c2ccc(OC(=O)c3ccccc3)cc2)cc1`, 90.9%.

Regarding `Cc1c(CC(=S)N2CCOCC2)nnn1-c1cccc(C(F)(F)F)c1`, the growth was 111%.

As to `COc1cccc(/C=C/C(=O)c2cc3c(N)c(C(=O)Nc4cccc5ccccc45)sc3nc2C)c1`, the growth was 24.2%. With `COc1cc(OC)c2sc(-c3ccc(-n4cncc4-c4cc(OC)c(OC)c(OC)c4)cc3)nc2c1` the figure was 55.4%; with `COC(=O)C(Cc1ccccc1)NC(=O)c1ccc(NC(=O)c2[nH]c(C)c(Cl)c2Cl)c(OC(C)C)c1` (stereo not given), 105%. With `O=C(N/N=C\c1cccc([N+](=O)[O-])c1)N/N=C/c1cccc([N+](=O)[O-])c1` the figure was 108%.

As to `COc1ccccc1N(C(C)=O)C1=C(Cl)C(=O)c2ccccc2C1=O`, the growth is -38.2% (active). To `COc1cccc(CNc2c3ccccc3nc3ccccc23)c1` belongs 67.9%; to `NC1(CO)COC(c2ccccc2)OC1` (stereo not given), 102%. To `CO[C@H](C(=O)[C@@H](O)[C@@H](C)O)[C@@H]1Cc2cc3cc(O[C@H]4C[C@@H](O[C@H]5C[C@@H](O)[C@H](O)C(C)O5)[C@H](O)C(C)(O)O4)cc(O)c3c(O)c2C(=O)[C@H]1O[C@H]1C[C@@H](O[C@H]2C[C@@H](O[C@H]3C[C@@H](OC)[C@H](O)C(C)O3)[C@@H](O)C(C)O2)[C@H](O)C(C)O1` (stereo not given in full) belongs -54.9% (active). In the case of `N#Cc1c(-c2ccccc2)nc(SCC(O)CN2CCOCC2)nc1N1CCOCC1` (stereo not given), the growth was 7.33% (active). As for `COc1cc(-c2nc3cc(Cl)c(Cl)cc3[nH]2)ccc1OCC(=O)N=Nc1c(O)[nH]c2ccc(Cl)cc12`, the growth was -27.3% (active). With `CNC(=O)c1ccccc1Nc1nc(Nc2cc(OC)c(OC)c(OC)c2)ncc1Br` the figure was -77.4% (active); with `C=C(C)[C@@H]1CC[C@]2(C(N)=O)CC[C@]3(C)[C@H](CC[C@@H]4[C@@]5(C)CC[C@H](OCCC#N)C(C)(C)[C@@H]5CC[C@]43C)[C@@H]12`, 92.5%; with `N#C/C(=C\C=C\c1ccc(-c2cc(Cl)ccc2Cl)o1)c1nc2ccccc2s1`, 104%. To `COc1ccc(/C=C/C(c2cc(OC)c(OC)c(OC)c2)n2ccnc2)cc1O` (stereo not given) belongs 41.7%; to `Cc1ccc2nc(/C(C#N)=C(/CCCO)NC(Cc3ccccc3)C(=O)OCc3ccccc3)[nH]c(=O)c2c1` (stereo not given), 96.8%; to `N#C/C(=C\c1ccc(-c2cccc(C(F)(F)F)c2)o1)c1ccccc1`, 98.9%.

With `O=C(NC1CC(F)C1)c1cc2cccnc2n1-c1ccc(Cl)c(Cl)c1` (stereo not given), the growth was 105%.

For the compound `CCNC(=O)Oc1ccc(/C(=C(/CC)Cc2ccccc2)c2ccc(OCCN3CCCC3)cc2)cc1`, the growth was 108%. To `COc1cc(C2C(C(=O)OCc3ccccc3)=C(C)NC(C)=C2C(=O)OCc2ccccc2)cc(OC)c1OC` belongs -6.43% (active); to `CN(Cc1cc(Br)cc(Br)c1O)Cc1cc(Br)cc(Br)c1O`, 51%; to `Cc1c2cccnc2c(C)c2c1c1cc(CO)ccc1n2C`, 29.9%. As for `S=c1[nH]c(=S)c2c(-c3ccccc3)c(-c3ccccc3)oc2[nH]1`, the growth was 99.6%.

As to `CCC1S/C(=N\N=C(\C)c2cc3cc(Cl)ccc3o2)N(c2ccccc2)C1=O` (stereo not given), the growth is 299%. To `CCN(CC)Cc1cc(Nc2ccnc3cc(Cl)ccc23)ccc1O` belongs 111%; to `CCOC(=O)C(Cc1ccc(OC)cc1)C(=O)OCC`, 43.4%; to `CC1(C)CC[C@]2(C(=O)N[C@H](CO)Cc3ccccc3)CC[C@]3(C)C(=CC[C@@H]4[C@@]5(C)CCCNC(C)(C)[C@@H]5CC[C@]43C)[C@@H]2C1`, 107%.
